# From PubChem BioAssay (NCI)
# Compounds without any hit were thinned out: in the full panel of roughly 83,000, 20% have a hit.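 Values shown are percent growth following 48 h exposure of cells in 96-well plates to a single concentration of compound; below 10 was considered active.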 Unmarked numbers belong to inactive results. The source made the active and inactive calls.
# Columns and labels:
# Experiment in all cases: NCI-60 one-dose screen, 48 h (100 = growth as untreated, 0 = no growth, -100 = all killed)
# Details in all cases: 10 µM unless noted
# RPMI-8226 leukemia = system: RPMI-8226 leukemia
# OVCAR-8 ovarian = system: OVCAR-8 ovarian
# OVCAR-5 ovarian = system: OVCAR-5 ovarian
# OVCAR-4 ovarian = system: OVCAR-4 ovarian
# SK-OV-3 ovarian = system: SK-OV-3 ovarian
# IGROV1 ovarian = system: IGROV1 ovarian
# HS 578T breast = system: HS 578T breast
# NCI/ADR-RES ovarian = system: NCI/ADR-RES ovarian
# T-47D breast = system: T-47D breast
# OVCAR-3 ovarian = system: OVCAR-3 ovarian
Structure (SMILES),growth (RPMI-8226 leukemia),growth (OVCAR-8 ovarian),growth (OVCAR-5 ovarian),growth (OVCAR-4 ovarian),growth (SK-OV-3 ovarian),growth (IGROV1 ovarian),growth (HS 578T breast),growth (NCI/ADR-RES ovarian),growth (T-47D breast),growth (OVCAR-3 ovarian)
O=C1Nc2ccccc2Oc2ccc(S(=O)(=O)CC3CO3)cc21 (stereo not drawn),44.9%,64.3%,85.5%,70.1%,122%,62.3%,60.6%,98.2%,47.5%,
O=C1c2c(c3c4cccnc4[nH]c3c3ccc4ccccc4c23)C(=O)N1CCO,72.7%,78%,121%,105%,84.8%,67.7%,121%,87.2%,37.2%,
Cc1ccccc1NC(=O)/C=C/c1ccc(OCCOc2ccc3c(C)cc(=O)oc3c2)cc1,94%,64.9%,103%,75.5%,77.6%,103%,61.2%,84.6%,84.1%,
Cc1ccc(/C=C/c2nn3c(-c4ccco4)nnc3s2)cc1C,109%,88.7%,107%,101%,116%,97.5%,102%,108%,102%,114%
COc1ccc(-c2nc3ccc(-c4nnc(SCC(=O)Nc5ccc(C(=O)/C=C/c6ccccc6)cc5)o4)cc3[nH]2)cc1OC,64%,104%,99.4%,109%,117%,96.4%,96.1%,110%,86.9%,114%
NS(=O)(=O)c1ccc(Nc2nc(SCC(=O)c3ccc(Cl)cc3)nc3ccccc23)cc1,83.6%,95.6%,100%,91.3%,110%,82.8%,92.2%,105%,77.6%,102%
N[C@@H](Cc1cn(-c2ccnc3ccccc23)nn1)C(=O)O,106%,104%,101%,109%,101%,102%,109%,103%,101%,
CC(=O)c1ccc(Nc2nc(SC(C)C)nc(-c3ccccc3)c2C#N)cc1,95%,95.7%,100%,94.9%,103%,89.7%,90.6%,92%,81%,
Fc1ccc(-c2nc(C(Cl)Cl)nc3cc(-c4ccccc4)nn23)cc1,8.68% (active),-0.748% (active),-12.3% (active),-18.6% (active),-28.9% (active),20.4%,-7.41% (active),17.8%,44.3%,-28.1% (active)
CCCCCCNC(=O)Oc1ccc(/C(=C(/C)c2ccccc2)c2ccc(OCCN3CCCCCC3)cc2)cc1,-27.7% (active),66.1%,69.3%,49.7%,98.7%,51.4%,51.4%,64.5%,21.6%,48.9%
Clc1ccc2oc3c(NCCCN4CCOCC4)c4ccccc4nc3c2c1,11.4%,23.3%,30%,36.9%,,16.9%,37.8%,29.2%,51.7%,64.5%
Cc1cc(=O)oc2cc(OCCCOc3ccc(/C=C/C(=O)Nc4ccc(Cl)cc4)cc3)ccc12,70.7%,67.1%,84%,12.6%,90.4%,73.2%,46.2%,56.6%,47.2%,
C=CCSc1ccc2c(c1)C(N1CCNCC1)=Nc1ccccc1O2,63.2% [8.25 µM],92.5% [8.25 µM],85.4% [8.25 µM],83.1% [8.25 µM],88.2% [8.25 µM],63.1% [8.25 µM],72.1% [8.25 µM],87.9% [8.25 µM],71.3% [8.25 µM],
O=C1Nc2ccc(Cl)cc2/C1=C/c1ccc(OCC(=O)c2ccc(Br)cc2)cc1,101%,96%,93.2%,91.7%,79.9%,63%,89.3%,93.3%,84.2%,90.3%
CC(=O)Oc1ccccc1C(=O)Nc1ccc(C(=O)/C=C/c2ccncc2)cc1,-25.8% (active),82.4%,64.4%,87.5%,111%,10.3%,69.5%,91.8%,53.4%,33.2%
COc1cc2nc(-c3ccc(C)cc3)cc(OCCCNCC3CCCO3)c2cc1OC (stereo not drawn),24.1%,46.8%,56.7%,89.8%,,49.1%,84.3%,54.8%,66%,101%
O=C1c2c(c3c4cc(Br)ccc4[nH]c3c3ccc4ccccc4c23)C(=O)N1CCO,80.3%,85.2%,108%,104%,89.3%,73.9%,103%,90.5%,51.5%,
COc1cc(-c2nc3ccc(-c4nnc(SCC(=O)Nc5ccc(C(=O)/C=C/c6ccc(Cl)cc6)cc5)o4)cc3[nH]2)cc(OC)c1OC,57.2%,92.5%,99.2%,100%,,81.6%,87.9%,106%,80.4%,97.9%
CCOC(=O)c1c(Nc2ccccc2)nn2c(N)c(C#N)c(-c3ccc(OC)cc3)nc12,88.7%,66.1%,101%,35.9%,55.9%,85.5%,19.4%,73.3%,61.3%,101%
O=C(c1ccc(Cl)cc1)C1[C@H](c2ccc(Cl)cc2)[C@@H](c2ccccc2)NC12C(=O)Nc1ccc(Br)cc12 (stereo partly drawn),18.2%,38.3%,52.8%,44.6%,101%,35.9%,58.2%,28.8%,31.2%,25.5%
N#Cc1c(-c2ccc(F)cc2)nc2c(C#N)c(Nc3ccccc3)nn2c1N,104%,101%,98.9%,103%,117%,107%,99.6%,103%,88.3%,106%
O=C1C2=C(C(=O)c3c(O)cccc31)C(c1ccco1)c1sc(=O)[nH]c1S2 (stereo not drawn),18.7%,2.5% (active),11.7%,24.3%,115%,28.1%,-10.4% (active),9.22% (active),23.6%,
COc1cc(/C=C/C(=O)c2ccc(Cl)cc2)ccc1Oc1nc(NCCO)nc(N2CCOCC2)n1,65.4%,104%,102%,114%,96.6%,99%,84%,105%,86.1%,116%
COC(=O)C1CN(S(=O)(=O)/N=C2\NC(=O)NC2=C(Cl)Cl)C1,85.2%,99.9%,116%,123%,113%,109%,104%,109%,81%,116%
COc1cccc(OC)c1-c1nnn(C)c1C(=S)N1CCN(c2ccc([N+](=O)[O-])cc2Cl)CC1,77.5%,95.4%,91.6%,91.9%,110%,78.1%,95%,93.6%,101%,112%
Nc1nc(N)c2c(n1)NC(c1ccc(C(F)(F)F)cc1)CC(c1ccc(Nc3nc(NCCO)nc(Nc4ccc(Cl)cc4)n3)cc1)=N2 (stereo not drawn),-36.9% (active),-26.1% (active),-88.7% (active),-9.44% (active),-26% (active),-67.7% (active),-10.5% (active),-29.3% (active),36%,-20.9% (active)
CN(C)c1ccc(/C=c2\sc3nc4ccccc4n3c2=O)cc1,104%,106%,102%,107%,124%,77.2%,101%,107%,83.8%,124%
